Screening results deposited in PubChem by Johns Hopkins Ion Channel Center.
This is a sample that favours compounds with a hit; in the whole collection about 1.6% have one here.
KCNQ2 pot: KCNQ2 (rat) channel potentiation | CHO-K1 KCNQ2, FluxOR thallium flux fluorescence; active compounds read high | B-score at 10 µM | hit rate 0.54% among 310,000 | AID 2239;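 active = fluorescence ratio B-score at least 3 SD of library B-scores, with initial fluorescence B-score within 3 of them, cut at about 5.3 in these data; same plate scores as AID 2156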;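 also: B-score of peak minus minimum over baseline fluorescence ratio after K+ and Tl+ stimulus; positive B-score means potentiation of KCNQ2 with more thallium influx and brighter signal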
KCNQ2 block: KCNQ2 (rat) channel inhibition; hit rate 1.1% among 310,000; CHO-K1 KCNQ2, FluxOR thallium flux, 20 min; active compounds read low; AID 2156; B-score at 10 µM;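 active = fluorescence ratio B-score at most minus 3 library SDs, with starting brightness B-score within 2 library SDs, cut at about -5.5 in these data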
Kir21 conf inh: confirmation of mouse Kir2.1 potassium channel inhibitors | shares compounds with KCNQ2 pot | Kir2.1-expressing cells, FluxOR thallium flux fluorescence; active compounds read low | Tl flux remaining, % of negative control (active compounds read low), % at 10 µM | hit rate 41% among 2,300 | AID 2032;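 active = Primary-screen hit whose thallium flux fell at least 3 control SD below untreated wells in both duplicates, with normal baseline fluorescence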;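 also: 0% = blank wells without stimulus and 100% = stimulated no-compound controls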
HEK293 ctr: alters thallium flux in parental HEK293 cells, Kir2.1 counter-screen | shares compounds with KCNQ2 pot | FluxOR thallium flux fluorescence; 0% = unstimulated blank wells | FluxOR signal as % of negative control (100 = no effect), % at 10 µM | hit rate 19% among 2,300 | AID 2105;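 active = dye signal at least 3 control SD above or below untreated wells in both duplicates, raw fluorescence within 3, either direction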;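 also: percent is based on the flux ratio of peak minus minimum fluorescence over baseline F0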
CHO-K1 ctr: parental CHO-K1 activity in KCNQ2 potentiator counter-screen. shares compounds with KCNQ2 pot. parental CHO-K1 cells, FluxOR thallium flux fluorescence; zero = vehicle mean+3SD, 100% = vehicle-minus-blank window. activity increase over 3SD of controls, % at 10 µM. hit rate 43% among 1,200;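 active = signal rise of at least 3 SD above the untreated control mean, in both duplicate wells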;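 also: counter screen of KCNQ2 potentiator hits so any rise reflects channel-independent effects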
KCNQ1 pot spec: human KCNQ1 counter-target activity of KCNQ2 potentiators | activation over 3SD threshold, % at 10 µM | hit rate 28% among 1,200 | CHO KCNQ1 stable, FluxOR thallium flux fluorescence; beyond 3SD, as % of vehicle-control signal | shares compounds with KCNQ2 pot;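 active = fluorescence ratio rise of at least 3 SD of vehicle wells above their mean, in both replicate wells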;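 also: 0% = vehicle mean plus 3 SD and 100% = vehicle minus unstimulated blank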
Target sequence (P51787 whole entry, looked up): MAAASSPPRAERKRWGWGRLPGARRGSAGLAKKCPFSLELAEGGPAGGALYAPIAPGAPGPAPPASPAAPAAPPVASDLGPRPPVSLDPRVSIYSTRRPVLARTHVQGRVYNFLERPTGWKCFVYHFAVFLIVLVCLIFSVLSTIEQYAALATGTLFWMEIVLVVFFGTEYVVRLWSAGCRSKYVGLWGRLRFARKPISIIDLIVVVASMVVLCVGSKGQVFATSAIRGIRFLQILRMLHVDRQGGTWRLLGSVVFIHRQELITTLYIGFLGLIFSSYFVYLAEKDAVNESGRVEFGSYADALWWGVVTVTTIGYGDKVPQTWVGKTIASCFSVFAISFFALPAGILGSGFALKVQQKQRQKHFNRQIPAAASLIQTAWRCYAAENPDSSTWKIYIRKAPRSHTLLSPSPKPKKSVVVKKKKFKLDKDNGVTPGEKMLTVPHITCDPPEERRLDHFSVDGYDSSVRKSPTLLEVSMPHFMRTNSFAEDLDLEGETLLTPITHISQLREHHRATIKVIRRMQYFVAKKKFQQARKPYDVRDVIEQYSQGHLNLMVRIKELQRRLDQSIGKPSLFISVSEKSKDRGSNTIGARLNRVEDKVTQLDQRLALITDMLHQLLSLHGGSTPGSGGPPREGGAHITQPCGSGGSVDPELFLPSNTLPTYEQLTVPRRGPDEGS
KCNQ2 pot confirm: rat KCNQ2 channel potentiator confirmation; AID 2287; hit rate 68% among 1,200; CHO-KCNQ2 cells, FluxOR thallium flux fluorescence; potentiation, less the hit threshold, % at 10 µM; shares compounds with KCNQ2 pot;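 active = fluorescence ratio rising 3 SD or more over the vehicle control mean in both replicates, plus primary screen hit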;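 also: peak minus minimum thallium fluorescence divided by baseline after K/Tl stimulus; 0% = vehicle mean plus 3 SD and 100% = vehicle minus unstimulated blank difference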
Kir21 spec: selectivity of KCNQ2 potentiators: effect on mouse Kir2.1. shares compounds with KCNQ2 pot. HEK293 Kir2.1, FluxOR thallium flux fluorescence. activity over 3SD threshold, % at 10 µM. hit rate 2% among 1,200;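 active = fluorescence ratio rise of at least 3 SD above the vehicle-control mean, seen in both replicates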;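 also: 0% = vehicle mean plus 3 SD and 100% = vehicle minus no-stimulus blank window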
KCNQ2 W236L MoA: potentiates the retigabine-insensitive rat KCNQ2 W236L mutant channel. shares compounds with KCNQ2 pot. CHO KCNQ2-W236L, automated patch clamp current. current increase over 3SD of negative controls (%), active compounds read high, % at 25 µM. hit rate 10% among 940;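 active = current increase at least 3 SD of the untreated controls above them in both duplicate recordings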
Active calls of the source: *; i = inactive; . = not tested or not shown.

SMILES	KCNQ2 pot	KCNQ2 block	Kir21 conf inh	HEK293 ctr	others
CCOc1ccc(CCNC(=O)C2CCCN2C(=O)OCc2ccccc2)cc1OCC (configuration not stated)	.	i	.	.
C(=N\NC(=Nc1ccccc1)c1ccccn1)/c1ccccn1	.	i	.	.
Cc1ccc(O)c(NC(=O)c2ccc3c(c2)C(=O)N(Cc2cccnc2)C3=O)c1	0.78	i	.	.
COc1ccc(C(=O)N/N=C2\CCc3ccccc32)cc1OC	0.19	i	.	.
COc1ccc(NS(=O)(=O)c2cccc(C(=O)NCc3cccnc3)c2)cc1	0.47	i	.	.
O=C(CNC(=O)c1ccc(Br)cc1)NCc1cccnc1	0.56	i	.	.
C/C(N)=C(/C#N)C(=O)COC(=O)C1CCC(C(C)(C)C)CC1 (configuration not stated)	5.28	i	28.0%*	i	CHO-K1 ctr=8.1*;KCNQ1 pot spec=-36.3;KCNQ2 pot confirm=7.8*;Kir21 spec=-102.5;KCNQ2 W236L MoA=i
O=C(NC1CCN(Cc2ccccc2)CC1)c1ccccc1OCc1ccccc1	.	i	.	.
COc1ccc(S(=O)(=O)Nc2ccccc2OC)cc1C	1.57	i	.	.
COc1ccccc1-c1ccc(SCc2ccc([N+](=O)[O-])cc2)nn1	.	i	.	.
O=C(NCc1cccs1)c1ccc([N+](=O)[O-])cc1Cl	0.58	i	.	.
CNC[C@@H](Cc1ccccc1)NC[C@@H](CC1CCCCC1)NCCCc1ccccc1	-6.16	-6.16*	i	i
CCOC(=O)C1CCN(Cc2ccccn2)CC1	.	i	.	.
O=C(COC(=O)C1(c2ccccc2F)CCCC1)NCc1cccs1	.	i	73.0%*	i
COc1ccc(S(=O)(=O)Nc2cc(C)ccc2OC)cc1C	.	i	77.0%*	i
N#Cc1ccc(CSc2nnc(Cc3cccs3)n2Cc2ccco2)cc1	.	i	53.0%*	i
O=C(COc1ccc(Br)cc1Cl)NC1CCN(Cc2ccccc2)CC1	.	i	21.0%*	i
COc1ccc(-c2cc(-c3ccccc3)nc(Cl)n2)cc1OC	.	i	.	.
CCc1ccc(N(CC(=O)N2CCCCCC2)S(C)(=O)=O)cc1	.	i	.	.
COC(=O)c1cc(-c2ccc(Br)cc2)on1	0.65	i	.	.
Cc1nn(-c2ccccc2)c2c1C(c1ccc([N+](=O)[O-])cc1)N1C(=N2)C(=O)Nc2ccccc21 (configuration not stated)	3.62	i	.	.
CC1(C)CC(=O)C2=C(C1)Nc1ccccc1NC2c1ccc([N+](=O)[O-])cc1 (configuration not stated)	0.22	i	.	.
CC1CC(C)CN(CCCNS(=O)(=O)c2ccc3c(c2)oc(=O)n3C)C1 (configuration not stated)	0.36	i	.	.
CCCOc1cccc(-c2cc(C(=O)N/N=C/c3ccccn3)c3ccccc3n2)c1	5.5*	i	i	i	CHO-K1 ctr=-12.6;KCNQ1 pot spec=-35.7;KCNQ2 pot confirm=-25.7;Kir21 spec=-41.1
COc1ccc(-c2ccc(CO)o2)cc1N	0.56	i	.	.
SMILES	KCNQ2 pot	KCNQ2 block	Kir21 conf inh	HEK293 ctr	others
CCOc1ccccc1NC(=O)c1ccccc1-c1nc(-c2ccccc2)no1	.	i	.	.
CN(C)CC#CCOC(c1ccccc1)c1ccccc1	.	i	50.0%*	i
O=C(CCNS(=O)(=O)c1ccccc1)N1CCC(Cc2ccccc2)CC1	10.5*	i	i	i	CHO-K1 ctr=13.9*;KCNQ1 pot spec=87.7*;KCNQ2 pot confirm=8.7*;Kir21 spec=-35.6;KCNQ2 W236L MoA=i
CC(C)c1ccc(-n2c(-c3ccccc3)c[n+]3c2CCc2ccccc2-3)cc1	-7.43	-7.43*	20.0%*	i
c1ccc2c(c1)ccc1ncccc12	0.05	i	.	.
O=C(O)CCC(=O)N1CCN(c2cccc(Cl)c2)CC1	0.8	i	.	.
CCOC(=O)c1c(N)sc2c1CCC(C)C2 (configuration not stated)	0.04	i	.	.
O=C(NC(=S)N1CCN(c2ccc(Cl)cc2[N+](=O)[O-])CC1)c1cccs1	5.54*	i	i	151.0%*	CHO-K1 ctr=52.8*;KCNQ1 pot spec=23.6*;KCNQ2 pot confirm=8.6*;Kir21 spec=-32.1;KCNQ2 W236L MoA=i
COc1ccc(C(OCC(O)CNCCc2ccccc2)c2ccc(OC)cc2)cc1 (configuration not stated)	.	i	43.5%*	i
CCn1nnc(NC(=O)COc2ccc([N+](=O)[O-])cc2)n1	.	i	.	.
CCOC(=O)C1CN(S(=O)(=O)c2cc(OC)ccc2OC)C1	0.43	i	.	.
Cc1cc2ccccc2nc1SCC(=O)NC1CCCCC1	11*	i	i	i	CHO-K1 ctr=-55.8;KCNQ1 pot spec=-18.4;KCNQ2 pot confirm=11.3*;Kir21 spec=-35.5;KCNQ2 W236L MoA=i
CCOC(=O)c1ccc(NC(=O)CCc2ccc(CC)o2)cc1	.	i	.	.
CC(=O)N(CC(C)(C)CC=C(C)C)c1ccccc1	.	i	54.5%*	i
O=C(CC12CCC(CC1)C2)NCc1ccc2c(c1)OCO2	10.9*	i	i	i	CHO-K1 ctr=95.6*;KCNQ1 pot spec=-13.2;KCNQ2 pot confirm=43.7*;Kir21 spec=-26.1;KCNQ2 W236L MoA=i
CN(C)S(=O)(=O)c1cccc(C(=O)OCC(=O)NC2CCCc3ccccc32)c1 (configuration not stated)	1.33	i	.	.
N/C(=N\OC(=O)CCC1CCCCC1)c1cccc([N+](=O)[O-])c1	11.4*	i	i	i	CHO-K1 ctr=24.5*;KCNQ1 pot spec=-14.6;KCNQ2 pot confirm=29.6*;Kir21 spec=-38.8;KCNQ2 W236L MoA=i
NNc1nc2c(F)cccc2s1	.	i	.	.
COc1ccc(NC(=O)NCCCN2CCC(Cc3ccccc3)CC2)cc1	.	i	.	.
O=C(Nc1ccccc1)C1=C(c2ccccc2)S(=O)(=O)CCS1(=O)=O	8.09*	i	i	i	CHO-K1 ctr=-16.1;KCNQ1 pot spec=-21.6;KCNQ2 pot confirm=3.7*;Kir21 spec=-38.8;KCNQ2 W236L MoA=3.5%*
C=C[C@H]1[C@H](OC2OC(CO)C(O)C(O)C2O)OC=C(C(=O)OC)[C@H]1C[C@H]1CC(=O)C[C@H](CC(=O)CCc2ccc(O)cc2)O1 (some centres not stated)	.	i	.	.
Cc1cc(Oc2ccccc2)nc(SCC(=O)Nc2ccccc2)n1	.	i	.	.
CCNc1nc(SC(C)C(=O)Nc2ccccc2)nc(N2CCOCC2)n1 (configuration not stated)	0.37	i	.	.
c1ccc(-c2cn3c(n2)-c2ccccc2C3)cc1	0.05	i	.	.
